# Legend:
# Assay in all cases: DAPPL (digital affinity profiling via proximity ligation, sequencing); 10 mM Tris-HCl pH 7.5, 50 mM NaCl, 1 mM DTT, 4% glycerol, room temperature, 30 min; GST-TFs on glutathione beads, 16-mer random dsDNA library, 0.1% formaldehyde crosslink after washing; high values mean tight binding
# FEV = biological target: T1, FEV (Homo sapiens, UniProt Q99581 1-238); conditions: protein: recombinant; tags: N-terminal GST; dsDNA, one strand shown
# T1 sequence: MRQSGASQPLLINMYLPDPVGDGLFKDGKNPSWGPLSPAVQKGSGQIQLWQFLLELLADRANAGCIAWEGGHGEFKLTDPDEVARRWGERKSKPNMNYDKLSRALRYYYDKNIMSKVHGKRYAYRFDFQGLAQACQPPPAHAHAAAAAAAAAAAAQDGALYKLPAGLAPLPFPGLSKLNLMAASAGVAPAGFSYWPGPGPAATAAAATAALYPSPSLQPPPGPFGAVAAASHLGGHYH
# How it was run: (§1)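 Binding signal is defined as a hexamer's read frequency for one factor over its frequency for the tag-only sample. To obtain reads, GST-fused human transcription factors were expressed in yeast, captured on glutathione beads, barcoded with DNA and pooled with that sample. Pools met 200 nmole of a 16-mer random double-stranded DNA library in Tris/NaCl/DTT/glycerol buffer for 30 min at room temperature before washing, 0.1% formaldehyde crosslinking, proximity ligation (BsaI/T4 ligase, 1 h, 37 °C), PCR and Illumina NextSeq500 sequencing.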
# ETV5 = ETV5 (Homo sapiens, UniProt P41161 1-510); conditions: protein: recombinant; tags: N-terminal GST; dsDNA, one strand shown
# ETV5, sequence (P41161 whole entry): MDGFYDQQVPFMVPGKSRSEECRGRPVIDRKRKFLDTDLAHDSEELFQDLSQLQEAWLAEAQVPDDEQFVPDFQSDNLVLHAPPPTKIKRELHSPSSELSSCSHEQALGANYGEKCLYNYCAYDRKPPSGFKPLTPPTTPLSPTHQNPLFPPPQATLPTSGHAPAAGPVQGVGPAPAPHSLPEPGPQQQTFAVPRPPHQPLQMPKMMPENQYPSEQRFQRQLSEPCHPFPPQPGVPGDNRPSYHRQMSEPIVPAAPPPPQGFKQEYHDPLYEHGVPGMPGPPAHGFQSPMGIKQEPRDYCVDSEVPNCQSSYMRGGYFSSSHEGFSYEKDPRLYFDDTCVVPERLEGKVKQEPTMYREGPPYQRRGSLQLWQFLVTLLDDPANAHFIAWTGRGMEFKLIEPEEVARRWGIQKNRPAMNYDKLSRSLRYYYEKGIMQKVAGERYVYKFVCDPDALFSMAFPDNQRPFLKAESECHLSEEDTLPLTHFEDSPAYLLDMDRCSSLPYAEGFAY
# How it was run: as §1
# HSF1 = HSF1 (Homo sapiens, UniProt Q00613 1-529); conditions: protein: recombinant; tags: N-terminal GST; chain copies: 3; dsDNA, one strand shown
# HSF1, sequence (Q00613 whole entry): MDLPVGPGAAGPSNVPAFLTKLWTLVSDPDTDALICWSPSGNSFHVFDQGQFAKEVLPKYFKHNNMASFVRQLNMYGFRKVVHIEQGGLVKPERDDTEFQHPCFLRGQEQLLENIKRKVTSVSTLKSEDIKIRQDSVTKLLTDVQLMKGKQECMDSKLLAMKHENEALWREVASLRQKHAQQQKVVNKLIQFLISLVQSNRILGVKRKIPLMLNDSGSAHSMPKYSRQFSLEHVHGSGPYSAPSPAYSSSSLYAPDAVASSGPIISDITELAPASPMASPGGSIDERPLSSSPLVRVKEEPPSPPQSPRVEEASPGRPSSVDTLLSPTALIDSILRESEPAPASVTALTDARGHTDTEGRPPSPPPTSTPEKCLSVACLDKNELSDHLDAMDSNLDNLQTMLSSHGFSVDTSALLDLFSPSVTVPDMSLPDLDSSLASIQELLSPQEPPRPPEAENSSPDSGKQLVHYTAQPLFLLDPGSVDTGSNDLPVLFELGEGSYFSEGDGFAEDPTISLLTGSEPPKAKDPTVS
# How it was run: as §1
# SPIC = biological target: T2, SPIC (Homo sapiens, UniProt Q8N5J4 1-248); conditions: protein: recombinant; tags: N-terminal GST; dsDNA, one strand shown
# T2 sequence: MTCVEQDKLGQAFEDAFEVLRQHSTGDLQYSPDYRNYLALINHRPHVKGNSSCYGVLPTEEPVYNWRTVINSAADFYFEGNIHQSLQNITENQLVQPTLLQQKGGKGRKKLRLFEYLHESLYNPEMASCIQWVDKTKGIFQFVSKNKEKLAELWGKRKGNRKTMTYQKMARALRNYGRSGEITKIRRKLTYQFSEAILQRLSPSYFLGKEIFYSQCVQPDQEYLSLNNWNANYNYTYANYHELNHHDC
# How it was run: as §1
# ELF4 = ELF4 (Homo sapiens, UniProt Q99607 1-663); conditions: protein: recombinant; tags: N-terminal GST; dsDNA, one strand shown
# ELF4, sequence (Q99607 whole entry): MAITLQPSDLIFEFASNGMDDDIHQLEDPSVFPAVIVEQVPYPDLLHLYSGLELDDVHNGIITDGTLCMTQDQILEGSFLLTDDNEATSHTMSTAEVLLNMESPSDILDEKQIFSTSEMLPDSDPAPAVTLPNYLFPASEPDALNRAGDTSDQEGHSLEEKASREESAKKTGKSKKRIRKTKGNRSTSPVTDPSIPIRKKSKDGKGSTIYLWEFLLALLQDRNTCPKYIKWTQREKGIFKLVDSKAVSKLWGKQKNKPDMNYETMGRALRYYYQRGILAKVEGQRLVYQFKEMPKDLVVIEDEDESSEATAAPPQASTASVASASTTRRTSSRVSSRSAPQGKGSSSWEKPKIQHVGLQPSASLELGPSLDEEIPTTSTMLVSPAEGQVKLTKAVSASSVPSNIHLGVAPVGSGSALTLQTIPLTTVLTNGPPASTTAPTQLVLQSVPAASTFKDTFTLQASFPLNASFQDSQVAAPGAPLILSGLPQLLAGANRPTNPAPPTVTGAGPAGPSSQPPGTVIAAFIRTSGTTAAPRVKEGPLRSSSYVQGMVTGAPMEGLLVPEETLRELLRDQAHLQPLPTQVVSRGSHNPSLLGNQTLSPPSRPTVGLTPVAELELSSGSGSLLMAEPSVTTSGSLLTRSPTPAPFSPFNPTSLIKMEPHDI
# How it was run: as §1
# ELK4 = biological target: T3, ELK4 (Homo sapiens, UniProt P28324-2 1-405); conditions: protein: recombinant; tags: N-terminal GST; dsDNA, one strand shown
# T3 sequence: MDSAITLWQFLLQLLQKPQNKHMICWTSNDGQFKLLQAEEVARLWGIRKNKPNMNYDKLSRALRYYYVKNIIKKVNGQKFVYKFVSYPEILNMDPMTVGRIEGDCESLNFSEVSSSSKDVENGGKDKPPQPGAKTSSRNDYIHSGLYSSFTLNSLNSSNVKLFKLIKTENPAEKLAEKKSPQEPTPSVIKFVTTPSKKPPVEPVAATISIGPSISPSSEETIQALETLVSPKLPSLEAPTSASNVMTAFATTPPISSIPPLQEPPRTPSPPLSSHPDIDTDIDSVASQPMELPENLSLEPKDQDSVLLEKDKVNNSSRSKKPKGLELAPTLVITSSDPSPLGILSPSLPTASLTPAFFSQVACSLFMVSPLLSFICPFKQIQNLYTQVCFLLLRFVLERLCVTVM
# How it was run: as §1
# ETV2 = biological target: T4, ETV2 (Homo sapiens, UniProt O00321 1-342); conditions: protein: recombinant; tags: N-terminal GST; dsDNA, one strand shown
# T4 sequence: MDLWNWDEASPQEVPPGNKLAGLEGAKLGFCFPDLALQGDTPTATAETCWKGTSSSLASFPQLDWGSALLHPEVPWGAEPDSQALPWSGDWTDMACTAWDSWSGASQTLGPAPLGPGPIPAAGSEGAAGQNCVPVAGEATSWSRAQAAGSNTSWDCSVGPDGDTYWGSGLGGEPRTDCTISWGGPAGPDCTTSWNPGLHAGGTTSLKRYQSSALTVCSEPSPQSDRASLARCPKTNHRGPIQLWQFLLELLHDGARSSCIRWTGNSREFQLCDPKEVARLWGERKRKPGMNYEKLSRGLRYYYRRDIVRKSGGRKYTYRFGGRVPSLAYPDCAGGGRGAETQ
# How it was run: as §1
# ELF3 = biological target: T5, ELF3 (Homo sapiens, UniProt P78545 1-371); conditions: protein: recombinant; tags: N-terminal GST; dsDNA, one strand shown
# T5 sequence: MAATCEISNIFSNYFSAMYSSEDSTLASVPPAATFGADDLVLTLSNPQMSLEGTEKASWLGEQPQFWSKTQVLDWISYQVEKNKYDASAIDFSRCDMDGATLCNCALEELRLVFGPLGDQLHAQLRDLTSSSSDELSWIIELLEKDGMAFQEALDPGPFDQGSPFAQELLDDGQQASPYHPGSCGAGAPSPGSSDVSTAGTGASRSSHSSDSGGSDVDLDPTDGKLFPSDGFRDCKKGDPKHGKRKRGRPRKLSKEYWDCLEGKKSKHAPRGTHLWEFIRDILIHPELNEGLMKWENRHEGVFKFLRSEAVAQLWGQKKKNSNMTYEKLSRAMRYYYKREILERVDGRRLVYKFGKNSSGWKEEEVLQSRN
# How it was run: as §1
# CRX = CRX (Homo sapiens, UniProt O43186 1-299); conditions: protein: recombinant; tags: N-terminal GST; dsDNA, one strand shown
# CRX, sequence (O43186 whole entry): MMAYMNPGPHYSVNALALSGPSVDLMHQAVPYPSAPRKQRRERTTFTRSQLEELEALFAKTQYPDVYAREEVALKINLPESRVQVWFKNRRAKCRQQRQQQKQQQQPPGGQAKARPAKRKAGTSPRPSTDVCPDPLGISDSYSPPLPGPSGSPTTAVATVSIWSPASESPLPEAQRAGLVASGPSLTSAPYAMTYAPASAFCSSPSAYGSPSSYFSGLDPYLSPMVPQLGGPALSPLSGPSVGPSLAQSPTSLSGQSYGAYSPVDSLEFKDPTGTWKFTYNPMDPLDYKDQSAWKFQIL
# How it was run: as §1
# ETV1 = ETV1 (Homo sapiens, UniProt P50549 1-477); conditions: protein: recombinant; tags: N-terminal GST; dsDNA, one strand shown
# ETV1, sequence (P50549 whole entry): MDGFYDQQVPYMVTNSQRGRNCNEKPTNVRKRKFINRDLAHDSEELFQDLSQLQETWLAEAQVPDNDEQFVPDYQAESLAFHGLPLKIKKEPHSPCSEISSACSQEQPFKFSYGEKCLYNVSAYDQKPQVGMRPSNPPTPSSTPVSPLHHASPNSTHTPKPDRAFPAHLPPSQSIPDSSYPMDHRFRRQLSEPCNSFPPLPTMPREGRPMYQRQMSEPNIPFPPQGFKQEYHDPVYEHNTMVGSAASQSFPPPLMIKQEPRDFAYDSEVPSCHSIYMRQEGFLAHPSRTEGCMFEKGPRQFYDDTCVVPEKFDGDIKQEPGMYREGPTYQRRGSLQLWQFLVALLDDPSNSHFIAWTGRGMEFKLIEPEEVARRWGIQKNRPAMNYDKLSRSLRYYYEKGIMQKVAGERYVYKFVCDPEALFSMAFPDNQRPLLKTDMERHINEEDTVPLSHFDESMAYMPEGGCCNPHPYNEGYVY
# How it was run: as §1
sequence,measurement,setting,value
TATTCC,binding signal,FEV,"1.61 fold enrichment (6-mer frequency, TF over GST control)"
same,binding signal,ETV5,"1.72 fold enrichment (6-mer frequency, TF over GST control)"
same,binding signal,HSF1,"2.11 fold enrichment (6-mer frequency, TF over GST control)"
same,binding signal,SPIC,"1.74 fold enrichment (6-mer frequency, TF over GST control)"
same,binding signal,ELF4,"1.62 fold enrichment (6-mer frequency, TF over GST control)"
same,binding signal,ELK4,"1.44 fold enrichment (6-mer frequency, TF over GST control)"
same,binding signal,ETV2,"1.68 fold enrichment (6-mer frequency, TF over GST control)"
same,binding signal,ELF3,"1.5 fold enrichment (6-mer frequency, TF over GST control)"
same,binding signal,CRX,"1.77 fold enrichment (6-mer frequency, TF over GST control)"
same,binding signal,ETV1,"1.52 fold enrichment (6-mer frequency, TF over GST control)"
